Drawing on article PMC8384837, “Expanding the binding specificity for RNA recognition by a PUF domain”, this text covers binding signal for seven sequences.

What all share (assay): yeast three-hybrid, YBZ-1, SC-Leu-His + 0.5 mM 3-AT, 4 days
Common to all, as to details: tags: N-Gal4 AD-HA kept; label: inside an RPR1-promoter hybrid RNA with tandem MS2 sites; ssRNA

In one assay the target is PUM1 PUF domain R4-EPS (Homo sapiens, UniProt Q14671 828-1176, N971E;H972P;Q975S). The gist of the method: (§1)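 Repeat regions from input (SC-Leu) and selection (SC-Leu-His + 0.5 mM 3-AT) plates were PCR-amplified and Illumina-sequenced after four days of growth. The cells were strain YBZ-1 with a LexA–MS2 coat fusion and a HIS3 reporter, co-expressing Pumilio-1 PUF domain libraries and matching RNA elements from a centromeric plasmid. The interaction score is the log change in variant frequency from input to selection, taken in log2 with a pseudocount of 1 for absent variants.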

A further assay concerns the target PUM1 PUF domain R4-GHF (Homo sapiens, UniProt Q14671 828-1176, N971G;Q975F). The gist of the method: as §1
In a further assay the target is PUM1 PUF domain R8-HWV (Homo sapiens, UniProt Q14671 828-1176, N1122H;Y1123W;Q1126V). The gist of the method: as §1
Another assay has as its target PUM1 PUF domain R4-DHL (Homo sapiens, UniProt Q14671 828-1176, N971D;Q975L). The gist of the method:
as §1

Another assay deals with PUM1 PUF domain R5-LYC (Homo sapiens, UniProt Q14671 828-1176, C1007L;R1008Y;Q1011C). The gist of the method: as §1
The target of a further assay is PUM1 PUF domain R1-RRA (Homo sapiens, UniProt Q14671 828-1176, S863R;Q867A). The gist of the method: as §1
Another assay concerns the target PUM1 PUF domain R1-KCV (Homo sapiens, UniProt Q14671 828-1176, S863K;R864C;Q867V). The gist of the method:
as §1

Another assay concerns the target PUM1 PUF domain R5-RMG (Homo sapiens, UniProt Q14671 828-1176, C1007R;R1008M;Q1011G). The gist of the method: as §1
Another assay has as its target PUM1 PUF domain R5-KHW (Homo sapiens, UniProt Q14671 828-1176, C1007K;R1008H;Q1011W). The gist of the method: as §1
For the next assay, the target named is PUM1 PUF domain R4-CNA (Homo sapiens, UniProt Q14671 828-1176, N971C;H972N;Q975A). The gist of the method:
as §1

In another assay the target is PUM1 PUF domain R4-CMS (Homo sapiens, UniProt Q14671 828-1176, N971C;H972M;Q975S). The gist of the method: as §1
The target in another assay is PUM1 PUF domain R4-NNH (Homo sapiens, UniProt Q14671 828-1176, H972N;Q975H). The gist of the method: as §1
The target of another assay is PUM1 PUF domain R4-PYL (Homo sapiens, UniProt Q14671 828-1176, N971P;H972Y;Q975L). The gist of the method: as §1

With “GGCUAGAACUAGUGGAUCCCCCGGCGCCCGGCGGCUCGAGCCCGGGUAAGUGUAAAUAGUCUGCAUGCCGCCGGGCGCCAUGCCUGCAGGUCGACUCUAGAAAACAUG”, the binding signal in the assay with PUM1 PUF domain R4-EPS is 3.28 log2 enrichment (interaction score); with PUM1 PUF domain R4-GHF it was 4.42 log2 enrichment (interaction score); with PUM1 PUF domain R8-HWV, 3.05 log2 enrichment (interaction score); with PUM1 PUF domain R4-DHL, 2.49 log2 enrichment (interaction score); with PUM1 PUF domain R5-LYC it was 3.33 log2 enrichment (interaction score).
Take “GGCUAGAACUAGUGGAUCCCCCGGCGCCCGGCGGCUCGAGCCCGGGUAAGUGUAAAUCGUCUGCAUGCCGCCGGGCGCCAUGCCUGCAGGUCGACUCUAGAAAACAUG”: the binding signal in the assay with PUM1 PUF domain R1-RRA is 2.68 log2 enrichment (interaction score).
For “GGCUAGAACUAGUGGAUCCCCCGGCGCCCGGCGGCUCGAGCCCGGGUAAGUGUAAAUUGUCUGCAUGCCGCCGGGCGCCAUGCCUGCAGGUCGACUCUAGAAAACAUG”, the binding signal with PUM1 PUF domain R1-RRA was 1.49 log2 enrichment (interaction score); with PUM1 PUF domain R1-KCV, 3.99 log2 enrichment (interaction score).
Consider “GGCUAGAACUAGUGGAUCCCCCGGCGCCCGGCGGCUCGAGCCCGGGUAAGUGUCAAUAGUCUGCAUGCCGCCGGGCGCCAUGCCUGCAGGUCGACUCUAGAAAACAUG”, for which the binding signal in the assay with PUM1 PUF domain R5-RMG is 2.42 log2 enrichment (interaction score); in the assay with PUM1 PUF domain R5-KHW, 2.97 log2 enrichment (interaction score).
On to “GGCUAGAACUAGUGGAUCCCCCGGCGCCCGGCGGCUCGAGCCCGGGUAAGUGUACAUAGUCUGCAUGCCGCCGGGCGCCAUGCCUGCAGGUCGACUCUAGAAAACAUG”, for which the binding signal with PUM1 PUF domain R4-CNA was 2.26 log2 enrichment (interaction score); in the assay with PUM1 PUF domain R4-CMS it was 2.83 log2 enrichment (interaction score).
In the case of “GGCUAGAACUAGUGGAUCCCCCGGCGCCCGGCGGCUCGAGCCCGGGUAAGUGUAUAUAGUCUGCAUGCCGCCGGGCGCCAUGCCUGCAGGUCGACUCUAGAAAACAUG”, the binding signal in the assay with PUM1 PUF domain R4-CNA was 1.78 log2 enrichment (interaction score); with PUM1 PUF domain R4-DHL it was 3.13 log2 enrichment (interaction score); in the assay with PUM1 PUF domain R4-NNH, 2.5 log2 enrichment (interaction score); with PUM1 PUF domain R4-PYL, 3.32 log2 enrichment (interaction score); with PUM1 PUF domain R4-CMS it was 3.01 log2 enrichment (interaction score).
As to “GGCUAGAACUAGUGGAUCCCCCGGCGCCCGGCGGCUCGAGCCCGGGUAAGCGUAAAUAGUCUGCAUGCCGCCGGGCGCCAUGCCUGCAGGUCGACUCUAGAAAACAUG”, in the assay with PUM1 PUF domain R8-HWV, the binding signal was 4.26 log2 enrichment (interaction score).
